# Compounds with a hit are over-represented: about 3.5% of the library has one in this group of screens.
# BoNT A protease – BoNT/A light chain protease inhibitors, primary screen, biochemical, flow cytometry, MLPCN library; hit rate 0.17% among 360,000; multiplex microsphere protease substrate cleavage; Botulinum neurotoxin type A light chain protease (Clostridium botulinum A str. ATCC 3502); inhibition, % at 10 µM; further: plate controls were buffer without enzyme for full effect and enzyme alone for no effect
# Autofluor counter – counter-screen for toxin protease inhibitors: compound fluorescence | compound autofluorescence counterscreen, microsphere flow cytometry; hits give high values | fluorescence intensity (concentration not given with the values) | hit rate 3.1% among 360,000; in the data active means fluorescence intensity above about 16000; inconclusive means no clear call, values can overlap the other calls
# BoNT F protease – BoNT/F light chain protease inhibitors, primary screen, biochemical, flow cytometry, MLPCN library. Botulinum neurotoxin type F light chain protease (Clostridium botulinum). Multiplex microsphere protease cleavage assay. inhibition, % at 10 µM. hit rate 0.22% among 360,000. AID 588497, 2011; in the data active means inhibition above about 35%, passing the limit was not always enough; inconclusive means no clear call, values can overlap the other calls; further: plate controls were buffer without enzyme for full effect and enzyme alone for no effect
# Anthrax LF inh2 – Bacillus anthracis LF protease inhibitors, primary screen, biochemical, multiplex microsphere, MLPCN library | Lethal factor (Bacillus anthracis), P15917 | multiplex microsphere protease cleavage assay | inhibition, % at 10 µM | hit rate 0.12% among 360,000; further: plate controls were buffer without enzyme for full effect and enzyme alone for no effect
# * = called active by the depositor; ? = inconclusive. Unless noted, no stated cut-off is given here; in the data, active means inhibition above about 30%; inconclusive means no clear call, values can overlap the other calls; inactive means below that.
SMILES,BoNT A protease,Autofluor counter,BoNT F protease,Anthrax LF inh2
COc1ccc(-c2cc(=O)oc3cc(OCc4nn[nH]n4)ccc23)cc1,-0.3,16695*,-1.7,-3.2
CCOC(=O)N1CCN(c2cc(N)c([N+](=O)[O-])cc2F)CC1,1.2,20374*,-0.5,0.0
N#C/C(=C/c1ccc(N2CCCCCC2)o1)c1cccc(F)c1,4.2,28830*,1.6,-1.0
COc1ccc(Oc2c(C)oc3cc(OC(=O)N4CCOCC4)ccc3c2=O)cc1,-0.6,16237*,0.9,-2.4
COc1ccc(/C=C2/SC(=O)N(NS(=O)(=O)c3ccccc3)C2=S)cc1OC,6.1,21520*,3.7,-9.2
Cc1nc(N)sc1-c1nnc(SCC(=O)Nc2ccccc2C(F)(F)F)n1C,-2.0,22790*,-3.9,-0.6
CCOC(=O)c1sc(NC(=O)CSc2n[nH]c(-c3ccc(Cl)cc3Cl)n2)c(C#N)c1C,?,23279*,-2.2,0.2
CC(C)(C)Cc1c(-c2ccc(F)cc2)nc2ccc(Cl)cn12,0.5,4071,-0.6,-2.1
CCOc1ccc(CCNC(=O)CS(=O)Cc2nc(-c3ccccc3C)oc2C)cc1OCC (stereo not drawn),-48.8,20576*,-98.1,-18.0
COCc1cc(C)nc(SCC(=O)Nc2ccc(N3CCOCC3)cc2)c1C#N,1.3,5080,-0.1,-3.1
O=C(Cn1c(C(F)(F)F)nc2ccccc21)OCC(=O)c1c[nH]c2ccccc12,57.1*,4605,-9.4,19.9
Cc1cc(C)c(NC2=NS(=O)(=O)c3ccccc32)c(C)c1,?,22474*,1.0,-3.1
Cc1ccc(NCCC(=O)c2ccc(Cl)c(Cl)c2)cc1,?,23171*,-2.8,-0.1
CCOC(=O)C(Cc1ccccc1)NC(=O)Cn1nnc(-c2ccccc2)n1 (stereo not drawn),-3.3,20857*,-2.2,3.7
CC1=C(C#N)C(NC(=O)c2ccc(C)cc2)(C(F)(F)F)C(=O)N1 (stereo not drawn),5.7,19042*,5.2,-0.5
CC(Sc1nc2ccccc2c(=O)n1CCc1ccc(S(N)(=O)=O)cc1)C(=O)NC(N)=O (stereo not drawn),-0.3,6039,-5.2,2.1
COc1cc(-c2noc(CCCC(=O)Nc3ccc(C(N)=O)cc3)n2)cc(OC)c1OC,0.1,5575,-3.9,2.6
COc1cccc(CNC(=O)CSc2nnc3c(n2)[nH]c2ccccc23)c1,-0.3,4447,-0.6,-1.7
Cc1ccc(NC(=O)COC(=O)COc2cccc3c2OC(C)(C)C3)cc1S(=O)(=O)N1CCOCC1,-3.8,7057,-4.5,-4.2
CCOC(=O)c1cc(OC(=O)c2ccccc2)n(-c2ccccc2)n1,-1.4,23849*,-1.3,-0.2
Cc1cccc(NC(=O)CSc2nnc(-c3ccccc3)n2N)c1,?,20752*,4.0,0.8
Cc1ccc(NC(=O)c2c(C(F)(F)F)nn(C)c2SCc2ccc(Cl)cc2)cc1C,-3.9,18135*,-10.8,-0.8
C/C(=N/NC(=O)CNc1ccc(C)cc1)c1ccc(Br)s1,-0.5,19958*,-3.0,1.4
CCOC(=O)C1CCCN(C(=O)c2cccc(S(=O)(=O)N(C)c3ccc(C)cc3)c2)C1 (stereo not drawn),4.2,8370,7.6,4.6
COc1ccc(OC)c(C2C(C#N)=C(N)Oc3c2c(C)nn3-c2cccc(Cl)c2)c1 (stereo not drawn),?,20225*,3.8,-0.2
SMILES,BoNT A protease,Autofluor counter,BoNT F protease,Anthrax LF inh2
O=C(Nc1nnc(SCc2ccccc2Cl)s1)C1COc2ccccc2O1 (stereo not drawn),0.6,3752,-5.3,1.3
CCC(=O)N1CCN(c2ccc(Cl)cc2NC(=O)c2ccc(N3CCCC3)c([N+](=O)[O-])c2)CC1,4.7,18754*,3.6,-7.9
O=C(CC12CC3CC(CC(Br)(C3)C1)C2)NC1CCCC1,-0.6,4380,7.2,-0.7
CCCCc1cc(=O)oc2c(CN3CCCC3)c(O)ccc12,-2.2,20462*,-3.7,-0.2
C=CCSc1nnc(-c2c[nH]c3ccccc23)n1CCOC,0.7,22750*,-1.2,-1.7
Cn1c(C(=O)NCc2ccc3c(c2)OCO3)cc2sccc21,-3.3,17632*,-5.3,-1.4
CCOC(=O)COn1c(=O)c(-c2ccccc2)[n+]([O-])c2ccccc21,1.6,3611,31.1,29.7*
COc1ccc(-c2ccc(SCC(=O)Nc3cc(C)on3)nn2)cc1OC,-4.2,25486*,-8.2,1.1
CCN(C(=O)COC(=O)CNS(=O)(=O)c1ccc(SC)c([N+](=O)[O-])c1)C1CCCCC1,-4.9,?,?,?
CCc1c(C(=O)Nc2ccccc2C(N)=O)csc1C,3.1,5342,13.3,0.8
CCn1cnnc1SCC(=O)NCC1COc2ccccc2O1 (stereo not drawn),-0.5,3688,0.7,-0.3
Cn1cc([C@@H]2C[C@H]3CN(Cc4cccc(Cl)c4)C(=O)[C@]34CCCN24)c2ccccc21,9.9,17603*,-20.0,4.1
N#CCc1nc(C(c2ccccc2)c2ccccc2)no1,2.9,4716,2.8,1.4
COC(=O)c1ccc(NC(=O)CSc2nnc(C)n2-c2ccccc2)cc1,8.9,19301*,13.2,-7.6
CN(C(=O)c1cccc(NC(=O)Cc2ccc(NC(=O)C3CCCN(C(=O)C4CCCC4)C3)cc2)c1)C1CCCCC1 (stereo not drawn),-0.2,4123,-8.6,-5.4
Cn1cnc(S(=O)(=O)NCc2ccc(Br)cc2)c1,-0.8,5636,-5.7,-6.5
Cn1c(=O)c2c(nc(-n3ccnc3)n2Cc2ccccc2)n(C)c1=O,-1.3,4140,-8.8,-0.6
COc1ccc(-c2nnn(CCc3nn[nH]n3)n2)cc1OC,0.6,21931*,1.4,-1.3
COc1cc(/C=C2/N=C(c3ccccc3F)OC2=O)cc(Cl)c1OS(C)(=O)=O,-1.2,20200*,-3.1,-6.3
c1ccc2c(c1)Cc1ccccc1O2,0.0,4330,1.7,-4.4
COC(=O)c1ccc(C(=O)OC)c(NC2=NS(=O)(=O)c3ccccc32)c1,-1.6,23866*,-2.2,-7.0
COC(=O)CC1COc2ccccc2N1C(=O)c1ccc(OC)cc1 (stereo not drawn),?,21654*,0.4,0.7
CC(=O)c1ccc(S(=O)(=O)NCCC(=O)NC(C)c2ccncc2)cc1 (stereo not drawn),1.6,4593,7.8,0.7
CC(C)CCC(CCN1CCCC1)c1ccc2c(c1)OCO2 (stereo not drawn),0.0,6219,-9.5,-6.8
O=C(O)c1cccc(-c2noc(-c3cccc(Cl)c3)n2)c1,-0.9,4041,-12.2,-8.2
O=C(Nc1nc(-c2ccc3c(c2)OCCO3)cs1)C1CCCC1,1.1,4616,-9.9,-7.6
Cc1ccc(NC(=O)c2ccc(-n3cccn3)c([N+](=O)[O-])c2)cc1,-0.5,16419*,-0.7,-0.6
Cc1ccc(S(=O)(=O)NCC(=O)Nc2ccc(C(F)(F)F)cc2)cc1,-1.2,23413*,-2.3,-1.2
Cc1ccc(C(=O)COC(=O)c2cn(-c3ccccc3)nc2-c2ccccc2)cc1[N+](=O)[O-],0.6,2060,-3.6,-1.4
OC1CNc2c(ccc3ccccc23)C1 (stereo not drawn),-0.5,3795,-7.4,-5.1

# Assay outcomes as filed in PubChem BioAssay.
